Measurements from ChEMBL document CHEMBL4513216, “Probing the Open Global Health Chemical Diversity Library for Multistage-Active Starting Points for Next-Generation Antimalarials” (ACS Infect Dis, 2020).
Screen size: about 69,000 compounds; about 8,600 (12%) showed an effect of 50% or more. This is one part of a sample in which strong results are shown more often than they occur.

Test system: Plasmodium berghei
Assay: Screen against P. berghei liver stage (PbLuc), transformed with Luciferase, at 10uM
Type: functional, HepG2
Details: tested at 10 uM

SMILES | INHIBITION
CC(CNC(=O)N1CCNC(=O)CC1)Cc1cccs1 (configuration not stated) | 51.1%
Cc1ccc(N2C[C@H](C)[C@]3(CCN(c4cccnc4)C3=O)C2)nn1 | 38.5%
CCc1ccc(S(=O)(=O)N2CCCC(c3ncc[nH]3)C2)s1 (configuration not stated) | 81.2%
COc1cccc(C)c1C(=O)N1CCc2ncnc(NCCO)c2CC1 | 27.6%
COC(=O)N1CC(C)=C(C)CN1C(=O)Nc1cccc(Cl)c1 | -28.6%
CS(=O)(=O)c1cnc(N2CCCC2)nc1C1CCN(C(=O)C2CC2)CC1 | -15.7%
COCCN1CCOCC12CCN(C(=O)c1c[nH]c3ccccc13)CC2 | 57.9%
CCn1nc(Br)nc1Sc1ccccc1NC(C)=O | 12.4%
Cc1[nH]ncc1C(=O)N(CC(C)C)CC(O)c1ccc(F)cc1 (configuration not stated) | -12.1%
O=C(c1ccoc1)N(Cc1ccccn1)C1CC1 | -0.87%
NC(=O)C1CCN(CC(=O)NCCn2cc(Cl)cn2)CC1 | 45.2%
COC(=O)CCC(=O)N1CCc2[nH]nc(-c3ccc(F)c(F)c3)c2C1 | 15.9%
O=C(O)COCC(=O)NC1CC2(CCCCC2)Oc2ccccc21 (configuration not stated) | 3.91%
N#Cc1nccnc1NC1CCN(c2ccccc2OC(F)F)C1 (configuration not stated) | 36.5%
N#Cc1c(Cl)nsc1NCc1ccnc(OCC(F)(F)F)c1 | 81.7%
COC(=O)C(NC(=O)C1CC1)c1cc(F)ccc1F (configuration not stated) | 29.4%
CC(C)c1ccc(-n2ncc(C(=O)N(C)C3CCN(C)CC3)c2N)cc1 | -29%
CC(C)Cc1cc(C(=O)NCC2CCCN(Cc3ccco3)C2)on1 (configuration not stated) | -63.8%
Cc1cnc(CNC(=O)N(Cc2ccccc2)CC(C)(C)O)s1 | 15.7%
CC(C)NC(=O)N1CCN(CC2CC2)CC2(CNC(=O)C2)C1 (configuration not stated) | 69.6%
CNC(=O)CSc1cnn(CC(=O)Nc2cccc(Cl)c2C)c(=O)c1Cl | 45.7%
O=c1[nH]c(NC2CCCC2)nc2nccc(-c3ccco3)c12 | -37.9%
Cc1ncnc2c1CCN(C(=O)c1ccnnc1)CC2 | 60.1%

SMILES | INHIBITION
O=S(=O)(CCNC1CCc2ncnn2C1)c1ccc(Cl)cc1 (configuration not stated) | 21.5%
CCC(O)CN1CCN(C(=O)c2cc3ccccc3n2CC)CC1 (configuration not stated) | 1.75%
CCc1c(C)sc2nc3n(CCN(C)C)nc(SC)n3c(=O)c12 | 30.5%
CSc1nc(C)cc(N2CCC(c3ncc[nH]3)CC2)n1 | 44.6%
O=C(N1CCCC1)N1CCO[C@H]2[C@@H](Oc3ccccn3)CC[C@@H]21 | 35.3%
O=C1[C@@H]2CCN(Cc3ccoc3)C[C@@H]2OCCN1Cc1cccnc1 | 12.5%
Cc1ccc(CN2CCn3c(CN(C)C(C)C)cnc3C2)s1 | 7.53%
CC(C(=O)NCc1ccnc(OCC(F)(F)F)c1)n1cncn1 (configuration not stated) | -18.2%
O=C(C1CC1)N1CCC[C@]2(C[C@@H](OCc3ccncc3)CO2)C1 | 10.5%
O=C(c1ccccc1)N(CC1CC1)c1cccnc1 | 39.7%
COc1cc(CN2CC[C@H](NC(C)=O)[C@@H](O)CC2)ccc1F | -13.7%
COc1nn(C)c2c1CCCN(C(=O)c1ccc[nH]1)C2 | -15.7%
Cc1ccccc1-c1cc(NC(=O)Cn2ccccc2=O)n(C)n1 | -3.94%
Cc1nn(C)cc1C1=NS(=O)(=O)N(C)C(C(=O)Nc2ccc(Br)cc2)=C1 | 82.4%
CCc1noc(CNc2cc(F)ccc2OCC2CCCO2)n1 (configuration not stated) | 1.81%
Cc1cc(C(=O)N2CCCC(c3ccc(C(=O)O)cc3)C2)c(C)o1 (configuration not stated) | 9.52%
Cn1cc(CN2CCCC23CCN(Cc2nccn2C)CC3)cn1 | 8.67%
OC1(CN2CCCCC2)CCN(c2nccc(C(F)(F)F)n2)C1 (configuration not stated) | 46.7%
CCn1nc(C)c(CCNC(=O)C2CCCN(C(=O)COC)C2)c1C (configuration not stated) | -13.6%
O=C(NCCCN1CCc2ccccc2C1)c1ccccc1Br | 5.03%
O=C(CCCn1ccnc1)N1CCC2(CC1)[C@H](O)C[C@@H]2OCCO | 18%
Cc1ccc(-n2cc(CN3CCOCC3)c(-c3cccc(C)c3)n2)cc1 | 56.1%
Cn1ccc2ccnc(CC3CN(C(=O)c4cscn4)C3)c21 | 3.91%

SMILES | INHIBITION
O=C(c1cccnc1SCc1ccccc1)N1CC[C@@H](O)C1 | -34%
c1cncc(COCC2CN(Cc3cccnc3)Cc3ccnn3C2)c1 (configuration not stated) | -60.2%
CNc1nc2c(s1)C(c1c(Cl)cccc1Cl)CC(=O)N2 (configuration not stated) | 15%
CN1CCCc2cc(CNC(=O)c3ccc(-n4cnnc4)cc3)ccc21 | 37.4%
CCOc1ncccc1NC(=O)Nc1c(C)nn(C(C)C)c1C | 56.8%
CCc1nnc(CNC2CCN(c3ncnc4c(C)csc34)CC2)s1 | 61.3%
COc1cc(C(=O)N(C2CC2)C2CC(=O)NC2=O)ccc1C (configuration not stated) | 31%
C=c1nc(NC)sc1=C1NC(c2c(C)ncc3c2CCNC3)=NO1 | 39.3%
O=C(c1cc2c([nH]c1=O)CCC2)N1CCCC1c1ccccc1 (configuration not stated) | -19.7%
COc1ccc(Cl)cc1-n1cnc(CCNC(C)=O)c1 | 71.5%
O=S(=O)(C1CC1)N1CCO[C@H]2[C@@H](Oc3cccnc3)CC[C@@H]21 | 37.1%
NC(=O)c1ccnc(N2CCCC(CO)(Cc3ccccc3)C2)c1 (configuration not stated) | 10.1%
Cc1ncc(CNC(C)(C)CO)c2cc(C(=O)c3ccc(Br)cc3)oc12 | 65.3%
NC(=O)CCn1cc(CNCCCc2ccncc2)c2ccccc21 | -71.1%
O=S(=O)(NCC1COc2ccccc2C1)N1CCCC1 (configuration not stated) | -30%
Cn1cc(C2CCCN2C(=O)COCCc2ccccc2)cn1 (configuration not stated) | -32%
Fc1ccc(CN2CCCn3nnc(COCC4CC4)c3C2)cc1 | 46.6%
CN(Cc1ccsc1)C(=O)CN1CCOC(Cn2cncn2)C1 (configuration not stated) | 5.7%
CS(=O)(=O)N1CC[C@@H]2OC(COCC(=O)N3CCCC3)CC[C@@H]21 (some centres not stated) | -8.94%
CCOC(=O)N1CCN(c2nc(N3CCCC3)c3ccccc3n2)CC1 | 3.68%
c1cnc(N2CCCC3(CN(CC4CCOCC4)CCO3)C2)cn1 (configuration not stated) | -36%
